This is a sample that favours compounds with a hit; in the whole collection about 1.9% have one here.
BaF3 tox = reduces parental Ba/F3 cell viability, JAK2V617F counter-screen | inhibition, % at 5.6 µM | CellTiter-Glo ATP luminescence | 220,000 tested, 1.1% active | AID 1486;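 active = inhibition above a per-campaign cutoff, the mean inhibition of all tested compounds plus 3 SD, cut at about 27% in these data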;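 also: 0% = DMSO wells and 100% = JAK Inhibitor I control wells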
APP transl inh = APP translation inhibition; SH-SY5Y APP 5'UTR-luciferase reporter, luminescence; inhibition, % at 2 µM; 190,000 tested, 0.82% active; AID 1285;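 active = inhibition above a set limit, derived from the sample mean plus 3 SD, cut at about 45% in these data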
IEC-6 tox = kills IEC-6 intestinal cells in KLF5 counter-screen | inhibition, % at 5 µM | 290,000 tested, 0.78% active | IEC-6 cytotoxicity, luminescence viability | AID 1825; in the data active = inhibition above about 22%;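 also: 0% = plate median of test compound wells and 100% = cytotoxic reference compound wells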
Ba/F3 V617F tox = loss of viability in JAK2V617F-driven Ba/F3 cells | 220,000 tested, 1.1% active | inhibition, % at 5.6 µM | Ba/F3 EpoR-JAK2V617F viability, ATP luminescence | AID 1446;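 active = inhibition above the campaign mean plus 3 SD over all tested compounds, cut at about 24% in these data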;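 also: cytokine-independent growth of Ba/F3 cells driven by EpoR plus mutant JAK2; 0% = DMSO-treated cells and 100% = JAK inhibitor I control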
KLF5 inh = suppresses KLF5 promoter-driven expression; DLD-1 KLF5 promoter-luciferase reporter, luminescence; inhibition, % at 5 µM; 290,000 tested, 0.23% active;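 active = inhibition above a per-plate limit of that plate's mean compound inhibition plus 3 SD, cut at about 60% in these data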;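 also: 0% = DMSO wells and 100% = LY294002 at 200 µM; higher means less KLF5 promoter-driven luciferase light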
Numbers without * were called inactive; . = no result given.

SMILES	BaF3 tox	APP transl inh	IEC-6 tox	Ba/F3 V617F tox	KLF5 inh
Nc1nc(N)nc(-c2ccc(Oc3ccccc3)cc2)n1	3	-12	-9	-1	-58
O=C1C(Cl)=C(NC(=O)c2ccccc2)C(=O)C(Cl)=C1NC(=O)c1ccccc1	.	.	100*	.	-2
Cc1ccc(Cl)c(NC(=O)COC(=O)c2ccccc2C(=O)c2ccc(Cl)c([N+](=O)[O-])c2)c1Cl	7	52*	12	4	-2
CN(C)c1ccc(NC(=O)Cc2ccccc2)c2ccccc12	.	.	3	.	-19
COc1cccc(/C=N/Nc2snc(SC)c2C#N)c1O	11	-60	7	5	-83
O=C(NNC(=O)C(c1ccccc1)c1ccccc1)c1ccccn1	4	55*	55*	9	26
CC(C)NC(=O)c1ccc(N(Cc2ccc(Cl)cc2)S(C)(=O)=O)cc1	.	.	7	.	-18
CC(=O)c1c[nH]c(C(=O)NCc2ccccc2Cl)c1	.	.	-5	.	-18
COC(=O)c1c(NC(=O)Cc2ccccc2)sc2c1CCN(C(C)C)C2	.	.	0	.	-13
C/C(=N\NC(=O)c1c(Cl)cnn1C)c1ccc(NC(=O)c2ccncc2)cc1	6	-8	2	-4	1
COc1c(OC2OC(C(=O)O)C(O)C(O)C2O)cc(O)c2c(=O)cc(-c3ccccc3)oc12 (stereo not given)	29*	6	-1	19	-7
Cc1ccc(C(=O)c2cc([N+](=O)[O-])ccc2N2CC(C)OC(C)C2)cc1 (stereo not given)	6	24	-2	-1	-6
OC[C@H]1O[C@@H](n2cnc3c(NC4CCCC4)ncnc32)[C@H](O)[C@@H]1O	5	-10	-2	-3	-5
Cc1ccc2c(c1)Oc1ccc(NC(=O)CCl)cc1C(=O)N2	83*	53*	16	85*	2
O=C(/C=C/c1ccccc1[N+](=O)[O-])NCc1ccncc1	3	-18	2	-1	-8
CC1=NN(c2ccccc2)C(=O)/C1=C\C=C\c1ccccc1	1	.	2	-3	-38
COC(=O)Oc1ccc(/C=C/C(=O)OC(C)C)cc1OC(=O)OC	35*	37	13	71*	-101
O=C(COc1ccc(Cl)cc1)NNC(=O)C(=O)NC1CCCCC1	.	.	-2	.	-51
CCCn1c(SCC(=O)NC2CCCC(C)C2C)n[nH]c1=O (stereo not given)	8	-9	-4	2	-19
Cc1ccc(S(=O)(=O)N2CCC(C(=O)NNC(=O)c3ccc(F)cc3)CC2)cc1	1	7	6	1	-8
CC1CCN(S(=O)(=O)c2nnc(NC(=O)c3cccc(Cl)c3)s2)CC1	.	.	11	.	14
N#Cc1cccc(CN2CCC(=O)N([C@H](CO)Cc3ccccc3)CC2)c1	.	.	5	.	5
C=CCNC(=S)/N=c1/ccccn1CCC	56*	.	0	51*	-35
CCCCCC[N+](C)(C)CCSSCC[N+](C)(C)CCCCCC	4	.	-4	-5	-25
COc1ccc2nc(NC(=O)c3cccc(OCc4c(C)noc4C)c3)sc2c1	3	86*	6	-1	-3
SMILES	BaF3 tox	APP transl inh	IEC-6 tox	Ba/F3 V617F tox	KLF5 inh
O=C(CSc1nc2ccccc2n1Cc1ccc(Cl)cc1)N/N=C/c1ccc(C(=O)O)cc1	6	54*	-4	0	-18
O=C(Cc1nnc(NC(=O)c2cccc([N+](=O)[O-])c2)s1)NCc1ccccc1	.	.	-1	.	-12
COc1cccc(N2CCN(C(=O)c3ccc(CS(=O)Cc4ccc(C)cc4)o3)CC2)c1 (stereo not given)	.	.	-6	.	1
COc1ccccc1/C=C/CN1CCC(Oc2cc(C(=O)NC3CC3)ccc2OC)CC1	.	.	6	.	-20
Cc1cc(/C=C2\Sc3ccccc3N2C)cc(C)[n+]1CC1CCCO1 (stereo not given)	76*	-4	11	100*	-5
CCOC(=O)c1csc(N)n1	7	-16	0	2	-2
CC1(C)N=c2ccc([N+](=O)[O-])c(N)c2=[N+]1[O-]	63*	.	-2	69*	-12
Cc1cc2oc(C(=O)NCc3ccccc3)cc(=O)c2cc1C	.	.	22*	.	-16
CC(C)(C)NC(=O)C(c1ccncc1)N(C(=O)Cn1nnc(-c2ccc(F)cc2)n1)c1ccc(F)cc1 (stereo not given)	81*	-22	3	3	-9
CCOc1ccccc1/C=N/Nc1ccnc(=O)[nH]1	.	.	2	.	-14
CCOc1ccccc1CN1CCCC(C(=O)Nc2cccc(-n3cccn3)c2)C1 (stereo not given)	.	.	10	.	13
Cc1cc(C)c[n+](C(C)C(=O)c2ccc(-c3ccccc3)cc2)c1 (stereo not given)	65*	6	-2	66*	-30
COc1ccc(CNC2CCSc3ccccc32)cc1OC (stereo not given)	.	.	-1	.	-34
CCOc1ccccc1CN1CCN(Cc2ccc(C)o2)C(CCO)C1 (stereo not given)	80*	5	2	1	-40
CCOc1ccc2nc(NC(=O)c3ccc(OCC4CCCO4)cc3)sc2c1 (stereo not given)	60*	-78	-5	56*	-57
N#CC(Sc1ccccn1)c1ccc(Cl)cc1Cl (stereo not given)	40*	-6	0	28*	-28
C=CCn1c(O)c(N=NC(=O)c2ccc3c(c2)OCO3)c2ccccc21	-1	50*	-2	-3	-20
COc1cc(/C=N/NC(N)=S)ccc1OC(=O)c1ccc(C)cc1	2	-6	-2	-1	-30
COc1cc2c(cc1OC)CN(C(=S)Nc1ccccc1)CC2	33*	-7	-3	4	-10
Cc1ccc(C#CC[N+]2(C)CCCCC2)cc1	57*	.	4	54*	-45
CCOc1ccc(C(=O)NCCc2ccc3c(c2)OCCO3)cc1	5	3	-2	0	-45
Cn1c(-c2cccs2)[n+](C)c2ccccc21	32*	-7	7	49*	12
Cc1nn(Cc2ccc(Cl)c(Cl)c2)c(C)c1NC(=O)c1cc(-c2ccc3c(c2)OCO3)on1	2	52*	1	-4	-9
COc1ccc(/C=C2\Cc3ccccc3C2=O)cc1OC	-3	.	7	2	-7
Cc1nc(-c2nnc(SCC(=O)Nc3ccc(Cl)cc3)n2C)cs1	7	.	2	1	-4
SMILES	BaF3 tox	APP transl inh	IEC-6 tox	Ba/F3 V617F tox	KLF5 inh
Cc1c(CCOC(=O)CC23CC4CC(CC(C4)C2)C3)sc[n+]1Cc1ccccc1	41*	-10	0	29*	-37
Clc1cccc(C[n+]2cc(-c3ccccc3)n3c2CCC3)c1	65*	-12	-12	65*	-14
CC(NC(=O)C1c2ccccc2Oc2ccccc21)C1CCCO1 (stereo not given)	7	7	4	2	-28
Cc1ccc(-c2nc3ccccn3c2Nc2ccccc2)o1	92*	0	-3	-2	-36
COCCN(CC(=O)NCC1CCCO1)C(=O)CCC(=O)Nc1cc(C)ccn1 (stereo not given)	3	13	-3	0	-38
Nc1cccc2nc3ccccc3cc12	29*	.	22	41*	56
CC(=O)n1cc(-c2ccncc2)c2ccccc21	8	46*	3	-1	0
